About 1,400 (0.42%) of roughly 330,000 compounds were called active.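 The calls were made as follows: active = inhibition above its plate's threshold, mean inhibition of all tested compounds on the plate plus 3 SD (cut at about 37% in these data); inactive = the rest.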 The sample as a whole holds a higher share of actives than the screen did.
Each molecule was assayed against Orexin/Hypocretin receptor type 1 (Homo sapiens) (UniProt O43613) (assay: OX1R (HCRTR1) antagonists, primary screen, fluorescence, CHO/OX1R cells, Fluo-8 calcium, orexin A (AID 434989;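 also: 0% = orexin A challenge wells and 100% = SB-334867-A antagonist wells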)). Conditions: Fluo-8 calcium fluorescence, at 5 µM, active compounds read high.
Orexin/Hypocretin receptor type 1 (Homo sapiens), sequence (O43613 whole entry, looked up): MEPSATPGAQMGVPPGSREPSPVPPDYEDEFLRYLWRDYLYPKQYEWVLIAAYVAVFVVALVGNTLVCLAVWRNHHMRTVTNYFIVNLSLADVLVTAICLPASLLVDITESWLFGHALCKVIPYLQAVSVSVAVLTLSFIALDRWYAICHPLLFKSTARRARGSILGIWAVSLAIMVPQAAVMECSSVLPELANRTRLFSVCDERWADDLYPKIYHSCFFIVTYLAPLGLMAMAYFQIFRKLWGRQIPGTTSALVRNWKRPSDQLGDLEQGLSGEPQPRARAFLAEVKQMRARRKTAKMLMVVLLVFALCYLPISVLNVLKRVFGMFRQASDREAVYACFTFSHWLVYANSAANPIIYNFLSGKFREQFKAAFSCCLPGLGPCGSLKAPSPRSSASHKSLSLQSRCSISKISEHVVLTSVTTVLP
In the case of `C[C@]12c3[nH]c4ccc(Cl)cc4c3CCN1C(=O)[C@@H](CC(=O)NCCCn1ccnc1)C[C@@H]2C(=O)N1CCOCC1`, the inhibition is reported as -3.04% (inactive).
For `CN(C(=O)c1cccc(NC(=O)Cc2cccc([N+](=O)[O-])c2)c1)C1CCCCC1`, the inhibition was -12.3% (inactive).
With `C=CCOc1cccc(C2C(C(=O)c3ccc(C)o3)=C(O)C(=O)N2CCCn2ccnc2)c1` (stereo unspecified) the inhibition was -1.44% (inactive).
In the case of `O=C(N/N=C/c1c(Cl)[nH]c2ccccc12)c1sc2ccccc2c1Cl`, the inhibition is reported as 92.7% (active).
For `CCOc1ccc(NC(=O)NNC(=O)c2ccc(Cl)cc2Cl)cc1`, the inhibition was -32.5% (inactive).
`O=C1CSc2ccc(C(=O)NCc3ccccn3)cc2N1` was tested, and the inhibition was 7.19% (inactive).
With `Cc1nn(C)cc1N1C(=O)c2cccc3c(N)ccc(c23)C1=O` the inhibition was 38.4% (active).
For `C=CCC[C@H](Cc1ccc(F)cc1)C(=O)OC[C@H](C)NC(=O)[C@H](CC=C)CC(=O)N(CCO)Cc1ccccc1`, the inhibition was 6.31% (inactive).
With `Cc1ccc(S(=O)(=O)N2CCN(c3ncnc4ccccc34)CC2)cc1` the inhibition was 38.9% (inactive).
With `O=C(c1cc(COc2ccc(F)c(F)c2)on1)N1CCOCC1` the inhibition was -5.38% (inactive).
With `Cc1cc(N2CCCC2)ccc1NC(=O)COc1ccc(Cl)cc1` the inhibition was 23.4% (inactive).
`COc1cc(/C=C/C(=O)Nc2ccc(OC)c(S(=O)(=O)N3CCOCC3)c2)ccc1OCC#N` was tested, and the inhibition was 9.74% (inactive).
For `COc1ccccc1CNC(=O)c1ccc(Cl)c(S(=O)(=O)N2CCCC2)c1`, the inhibition was -20% (inactive).
With `O=c1c2ccccc2nc2n1C(CSCc1ccccc1)CS2` (stereo unspecified) the inhibition was -3.31% (inactive).
For `COc1cc(/C=C/C(=O)OCC(=O)NC2CC2)cc(OC)c1OC`, the inhibition was -7.25% (inactive).
For `CCOC(=O)C1=C(C)N(C[C@@H]2CC[C@@H](Cc3ccc(-c4ccccc4)cc3)O2)C(=O)NC1c1ccc([N+](=O)[O-])cc1` (stereo partly specified), the inhibition was -13% (inactive).
With `O=C(NNS(=O)(=O)c1c(F)cc(F)c(Cl)c1F)C12CC3CC(CC(C3)C1)C2` the inhibition was 4.78% (inactive).
In the case of `CC(=O)c1ccc(NC(=S)NC(=O)CC(C)C)cc1`, the inhibition is reported as 3.22% (inactive).
For `OCCN(Cc1ccccc1)Cc1ccc(Cl)cc1`, the inhibition was 9.29% (inactive).
In the case of `CC(=O)N(O)CCCCCNC(=O)CCC(=O)N(O)CCCCCNC(=O)CCC(=O)N(O)CCCCCNC(=O)CCC(=O)O`, the inhibition is reported as -5.54% (inactive).
With `Cc1onc(-c2c(F)cccc2Cl)c1C(=O)OCC(=O)N1C(C)CCCC1C` (stereo unspecified) the inhibition was -24.4% (inactive).
In the case of `CCOC(=O)C1CCCN(C(=O)CSc2nnc3nc(C)cc(C)n23)C1` (stereo unspecified), the inhibition is reported as -14.2% (inactive).
For `O=C(NC(=S)Nc1ccc(Br)cc1F)C1CCCCC1`, the inhibition was 0.61% (inactive).
With `Cc1cccc(C(=O)N[C@H](C(=O)NCc2cccs2)C(C)C)c1` the inhibition was -7.31% (inactive).
With `CC(=O)C[C@H](O)CC(=O)[C@@H]1OC(=O)[C@@H](C)C/C=C\Cc2ccccc21` the inhibition was -24.4% (inactive).
`Cc1cc(-c2ccc(C)c(S(=O)(=O)Nc3ccc(S(N)(=O)=O)cc3)c2)on1` was tested, and the inhibition was 15.6% (inactive).
For `O=C(C[C@H]1C/C=C\C[C@@H](NC(=O)OCC2c3ccccc3-c3ccccc32)C(=O)O[C@@H](c2ccccc2)CNC1=O)N[C@H](CO)Cc1ccccc1`, the inhibition was -18.2% (inactive).
In the case of `CN(c1ccccc1)S(=O)(=O)c1cccc(NC(=O)Cc2ccc(Cl)cc2)c1`, the inhibition is reported as 42.1% (active).
For `COc1ccccc1NC(=O)CCCc1c[nH]c2ccccc12`, the inhibition was -3.22% (inactive).
For `O=C1/C(=C\c2ccsc2)NC(=S)N1c1ccccc1`, the inhibition was -19.5% (inactive).
For `COC(=O)c1sc(-c2ccc(C(C)(C)C)cc2)cc1NC(=O)/C=C/C(=O)O`, the inhibition was 55.5% (active).
`CC(C)(C)NS(=O)(=O)NC(=O)C1=C(N2CCCC2)COC1=O` was tested, and the inhibition was -2.12% (inactive).
For `CC1O[C@H](OC2C(COC3OC(CO)C(O)[C@H](O)C3O)OC(OC3CC[C@]4(C)C(CC[C@@]5(C)[C@@H]4C=C[C@]46OC[C@@]7(CCC(C)(C)C[C@H]74)C(O)C[C@@]56C)C3(C)C)C(O)C2O)C(O)C(O)C1O` (stereo partly specified), the inhibition was -2.45% (inactive).
`O=C(O)c1ccccc1CSc1nc2ccccc2s1` was tested, and the inhibition was -10.9% (inactive).
`COC(=O)[C@]1(Cc2ccccc2)N[C@H](CN(C)S(=O)(=O)c2ccc(OC(F)(F)F)cc2)[C@@H]2C(=O)N(C)C(=O)[C@@H]21` was tested, and the inhibition was -30.2% (inactive).
With `Cn1c(N)c(C(=O)COC(=O)c2cnc(Cl)c(Cl)c2)c(=O)n(C)c1=O` the inhibition was -7.14% (inactive).
`COc1ccc2sc(-c3ccc(N(C)C)cc3)c(-c3ccc4cc[nH]c4c3)c2c1` was tested, and the inhibition was 1.84% (inactive).
`C=CCn1c(SCC(=O)NCc2ccccc2)nnc1-c1cc(Br)ccc1O` was tested, and the inhibition was -7.43% (inactive).
`COc1cc(OC)cc(C(=O)NC(C(=O)N2CCC2)C(C)C)c1` (stereo unspecified) was tested, and the inhibition was -9.6% (inactive).
With `O=C(Cc1ccc(Cl)c(Cl)c1)Nc1ccc(SC(F)F)cc1` the inhibition was -12.3% (inactive).
With `FC(F)(F)C1CCCN(c2nsc3ccccc23)C1` (stereo unspecified) the inhibition was 46.1% (active).
With `O=C(O)c1ccc2c3c(cccc13)C(=O)N(OS(=O)(=O)c1ccccc1)C2=O` the inhibition was -7.84% (inactive).
For `Oc1cccc(/C=N/Nc2ccc(Cl)nn2)c1O`, the inhibition was -18.9% (inactive).
In the case of `Cc1cc(N2CCCC2=O)cc(C)c1S(N)(=O)=O`, the inhibition is reported as 44.7% (active).
For `c1ccc(-c2cc(-c3ccccc3)[nH]n2)cc1`, the inhibition was -9.86% (inactive).
`Cc1cc2nc3c(=O)n(Cc4ccccc4)c(=O)[nH]c3nc2cc1N` was tested, and the inhibition was 54.6% (active).
In the case of `O=C(CNC(=O)c1cccnc1)N/N=C/c1cccnc1`, the inhibition is reported as 1.04% (inactive).
With `Cn1c(N)c(C(=O)COC(=O)c2ccc3ccccc3c2)c(=O)n(C)c1=O` the inhibition was 51.1% (active).
With `O=C(/C=C/c1ccc(Cl)c([N+](=O)[O-])c1)c1ccc(O)cc1` the inhibition was -19.1% (inactive).
For `CC(Sc1nncn1C)C(=O)NCCC1=CCCCC1` (stereo unspecified), the inhibition was -6.11% (inactive).
With `CC[C@]1(C(=O)OC)[C@H]2C(=O)N(Cc3ccccc3)C(=O)[C@H]2[C@H]2CN=C(SCc3ccc(C#N)cc3)N21` the inhibition was -5.92% (inactive).
For `COc1ccc(NC(=O)C2CCCN(S(=O)(=O)c3cccc4cccnc34)C2)cc1` (stereo unspecified), the inhibition was -34.5% (inactive).
For `Cc1ccc(S(=O)(=O)N(C)c2ccc(OCC(=O)OCc3ccc(C#N)cc3)cc2)cc1`, the inhibition was 0.88% (inactive).
With `O=C(Nc1ccc(C2CC2(Cl)Cl)cc1)c1cccc([N+](=O)[O-])c1` (stereo unspecified) the inhibition was 45.8% (active).
For `CC(=O)c1ccc(-c2ccc(Cn3c(C)nc4cc(N)c(C)nc43)cc2)cc1`, the inhibition was -25.1% (inactive).
In the case of `Cc1cc(OCCCC(=O)NCCN2C(=O)S/C(=C\c3cccnc3)C2=O)ccc1Cl`, the inhibition is reported as 94.3% (active).
For `CC(NC(=O)COC(=O)c1ccc2ccccc2n1)c1ccccc1` (stereo unspecified), the inhibition was -14.8% (inactive).
`CN(C)C(=O)CCc1ccc2c3c([nH]c2c1)[C@]1(C)[C@@H](C(=O)N2CCCCC2)C[C@H](CC(=O)NCCC2=CCCCC2)C(=O)N1CC3` was tested, and the inhibition was -30.3% (inactive).
In the case of `Cc1c(NC(=O)C(C)OC(=O)c2ccccc2O)c(=O)n(-c2ccccc2)n1C` (stereo unspecified), the inhibition is reported as -6.55% (inactive).
`S=c1[nH]nc(-c2cc(-c3ccccc3)n[nH]2)n1/N=C/c1c2ccccc2cc2ccccc12` was tested, and the inhibition was 44.8% (active).
For `C=CC[C@@H](Cc1ccc(F)cc1)C(=O)OC[C@H]1CCCN1C(=O)[C@H](CC=C)CC(=O)N(CCO)Cc1ccccc1`, the inhibition was 24.4% (inactive).
With `CCOC(=O)COn1c(=O)c(-c2ccc(OCC)cc2)[n+]([O-])c2ccccc21` the inhibition was -31.8% (inactive).
`Cc1ccc(NC(=O)COc2ccc(-n3ccnc3)cc2)cc1Cl` was tested, and the inhibition was 49.1% (active).
`CN(C)C(=O)CCc1ccc2c3c([nH]c2c1)[C@]1(C)[C@@H](C(=O)N2CCOCC2)C[C@H](CC(=O)NCCc2ccccn2)C(=O)N1CC3` was tested, and the inhibition was -9.61% (inactive).
`COc1ccc(CNC(=O)COC(=O)c2sccc2C)cc1OC` was tested, and the inhibition was -11.2% (inactive).
In the case of `O=C(C[C@@H]1C/C=C\CCC(=O)OC[C@@H]2CCCN2C1=O)NCCO`, the inhibition is reported as -14.7% (inactive).
`Cc1cc(-c2ccc(C)c(S(=O)(=O)NCCCN(Cc3ccccc3)C(C)C)c2)on1` was tested, and the inhibition was -45.5% (inactive).
In the case of `O=C(CC(O)(C(F)(F)F)C(F)(F)F)Nc1ccc(Cl)c(Cl)c1`, the inhibition is reported as 62.6% (active).
For `Cc1ccccc1NC(=S)NC(=O)Cc1ccc(Cl)cc1`, the inhibition was 17.1% (inactive).
With `Cc1ccc(S(=O)(=O)N2C[C@@H]3CCCC[C@@H]3[C@@H](C)[C@H]2c2cn(Cc3ccccc3)c3ccc(F)cc23)cc1` the inhibition was 6.16% (inactive).
For `O=C(Nc1cc(S(=O)(=O)N2CCOCC2)ccc1N1CCOCC1)c1c(F)cccc1Cl`, the inhibition was -20% (inactive).
`OC(CNCCc1ccc(Cl)cc1Cl)COc1ccccc1` (stereo unspecified) was tested, and the inhibition was -12.8% (inactive).
In the case of `O=C(COC(=O)c1ccc([N+](=O)[O-])o1)NC12CC3CC(CC(C3)C1)C2`, the inhibition is reported as -17.3% (inactive).
In the case of `CCN(C(=O)COC(=O)CCC(=O)c1cccs1)C1CCCCC1`, the inhibition is reported as -13.9% (inactive).
For `O=[N+]([O-])/C=C/c1ccc2c(ccn2Cc2ccccc2)c1`, the inhibition was 53.8% (active).
`O=C(CSc1nnc(-c2ccncc2)o1)Nc1cccc(Cl)c1` was tested, and the inhibition was -0.1% (inactive).
`O=C(CCNC(=O)c1ccccc1)Nc1nc2ccccc2s1` was tested, and the inhibition was -8.05% (inactive).
In the case of `COc1ccc(NC(=O)C2CCCN(S(=O)(=O)c3cccc4cccnc34)C2)cc1OC` (stereo unspecified), the inhibition is reported as -27.1% (inactive).
For `Cn1nccc1C(=O)NC1CCCc2c1cnn2-c1ccccc1F` (stereo unspecified), the inhibition was 8.33% (inactive).
With `CN(C)C(=O)CCc1ccc2c3c([nH]c2c1)[C@]1(CCC2CCCC2)[C@@H](C(=O)N2CCOCC2)C[C@H](CC(=O)NCc2ccco2)C(=O)N1CC3` the inhibition was -19.7% (inactive).
`C=CC[C@@H](CC(=O)NCCO)C(=O)N[C@H](C)COC(=O)[C@@H](CC=C)CC(=O)OC(C)(C)C` was tested, and the inhibition was 1.19% (inactive).
